Screening data as filed in PubChem.
C2C12 statin: suppressors of simvastatin-induced myotoxicity in C2C12 myotubes | ATP luminescence, 48 h; scaled: DMSO 0, geranylgeraniol control 100 | rescue of ATP level, % at 7.49 µM | actives 0.78% (n = 330,000) | AID 602340;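 active = mean ATP rescue above about 67%, or every replicate alone reaching that limit, limit read from the data, passing the limit was not always enough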;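 note: myotubes were challenged with 10 µM simvastatin during compound exposure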
PglD inh: inhibitors of Campylobacter jejuni PglD acetyltransferase; purified PglD enzyme, DTNB colorimetric CoA detection; actives 0.098% (n = 360,000); inhibition, % at 12.5 µM; in the data active = inhibition above about 16%, passing the limit was not always enough
NSD2 inh: blocks human histone methyltransferase NSD2. O96028. actives 0.54% (n = 310,000). AID 743445. inhibition, % at 12.5 µM. NSD2 peptide methylation, AlphaScreen, 120 min; in the data active = inhibition above about 50%
Target sequence (O96028 whole entry, looked up): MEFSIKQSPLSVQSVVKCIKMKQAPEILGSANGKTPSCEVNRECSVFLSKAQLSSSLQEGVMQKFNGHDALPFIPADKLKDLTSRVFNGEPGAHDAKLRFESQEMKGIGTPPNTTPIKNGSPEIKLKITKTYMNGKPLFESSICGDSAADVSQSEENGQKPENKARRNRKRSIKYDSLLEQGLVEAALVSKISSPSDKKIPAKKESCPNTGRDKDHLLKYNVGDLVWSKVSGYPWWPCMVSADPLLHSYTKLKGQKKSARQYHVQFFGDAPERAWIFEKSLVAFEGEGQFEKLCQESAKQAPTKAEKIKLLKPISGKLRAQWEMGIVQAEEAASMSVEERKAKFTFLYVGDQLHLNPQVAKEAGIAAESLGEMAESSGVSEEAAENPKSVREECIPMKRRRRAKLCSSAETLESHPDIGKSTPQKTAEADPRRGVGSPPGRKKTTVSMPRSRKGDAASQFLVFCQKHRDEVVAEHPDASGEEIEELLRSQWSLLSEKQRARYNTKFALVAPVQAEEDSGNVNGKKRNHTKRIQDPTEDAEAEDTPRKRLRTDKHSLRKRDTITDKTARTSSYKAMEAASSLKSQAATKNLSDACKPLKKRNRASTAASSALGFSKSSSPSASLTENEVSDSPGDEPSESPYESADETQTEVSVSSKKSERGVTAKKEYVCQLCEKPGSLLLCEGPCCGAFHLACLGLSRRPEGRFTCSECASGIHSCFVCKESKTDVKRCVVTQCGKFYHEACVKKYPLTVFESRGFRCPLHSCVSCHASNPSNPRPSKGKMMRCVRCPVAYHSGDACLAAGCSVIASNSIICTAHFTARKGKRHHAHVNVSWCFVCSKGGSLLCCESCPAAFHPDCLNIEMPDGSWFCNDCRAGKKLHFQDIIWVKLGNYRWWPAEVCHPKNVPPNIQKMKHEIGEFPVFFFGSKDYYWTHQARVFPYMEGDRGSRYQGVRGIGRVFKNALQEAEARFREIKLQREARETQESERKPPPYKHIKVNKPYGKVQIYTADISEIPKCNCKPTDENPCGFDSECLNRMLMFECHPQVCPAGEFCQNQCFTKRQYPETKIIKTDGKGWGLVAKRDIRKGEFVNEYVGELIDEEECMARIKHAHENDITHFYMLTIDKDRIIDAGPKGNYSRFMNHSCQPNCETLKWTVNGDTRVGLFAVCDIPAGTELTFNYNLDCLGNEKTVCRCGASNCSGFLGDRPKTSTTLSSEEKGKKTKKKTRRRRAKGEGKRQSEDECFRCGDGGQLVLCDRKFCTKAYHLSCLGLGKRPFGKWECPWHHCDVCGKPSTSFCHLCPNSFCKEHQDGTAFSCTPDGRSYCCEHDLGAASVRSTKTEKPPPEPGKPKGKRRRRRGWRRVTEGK
miR-122 sensor: miR-122 inhibition in Huh7 cells; activation (reporter increase), % at 12.5 µM; actives 0.3% (n = 340,000); Huh7 miR-122 Renilla luciferase sensor, 48 h; neutral wells = 0, positive control = 100; AID 602342;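 active = mean replicate activation score at least 90 and every replicate individually at or above 90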;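 note: higher luciferase means less miR-122 activity so hits act as miR-122 inhibitors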
* marks the source's active call; other numbers are inactive results; . = not tested or not shown; + = active, no number; [ ] = dose if it differs, or a comment. Compounds with a hit are over-represented: about 1.2% of the library has one in this group of screens.

SMILES	C2C12 statin	PglD inh	NSD2 inh	miR-122 sensor
O=C1c2ccccc2C(=O)N1CC1=CCS(=O)(=O)C1	112.5*	0.5	0.9	-6.2
Cn1nc(C(=O)Nc2ccc(S(=O)(=O)N3CCCCC3)cc2)ccc1=O	96.3*	5.5	6.9	3.4
O=C(Nc1ccc(N2CCN(C(=O)c3ccccc3)CC2)c(Cl)c1)c1ccco1	121.9*	-5.5	-1.4	67.4
O=C(COc1cccc(Oc2ccccc2)c1)Nc1ncccn1	106.8*	.	-1.7	-2.4
CCOC(=O)C1=C(C)Nc2ccccc2N=C1NC(=O)c1cccc(S(=O)(=O)N(C)C)c1	111.5*	1.2	5.4	-2.3
COCC(=O)N1C[C@H]2[C@@H](c3ccccc31)[C@@H](CO)N2Cc1ccccc1F	15.4	3.0	.	-3.8[16.7 µM]
Cn1cccc1C(=O)C(=O)Nc1ccc(Cl)cc1	92.8*	0.7	-2.2	-1.5
CSc1nc2ccc(S(=O)(=O)NC3CCCCC3)cc2s1	8.4	.	1.3	175.3*
COCc1cc(C)nc(N2CCN(c3ccccc3)CC2)c1C#N	-1.9	-3.0	-2.3	0.3
O=C(C[C@@H]1C=C[C@@H](NC(=O)NC2CCCCC2)[C@@H](CO)O1)NCc1ccccc1	-3.6	-1.5	.	0.6[16.7 µM]
O=C(O)CN1C(=O)/C(=C/C=C/c2ccccc2)SC1=S	.	.	7.9	.
CC(=O)N1CCOc2ccc(S(=O)(=O)NCCc3ccccc3)cc21	3.1	-1.7	3.7	3.8
CCC(=O)N1[C@H](CO)[C@H](c2ccccc2)[C@@H]1CN(CC)C(=O)c1ccccc1	10.1	-0.7	.	-36.4[16.7 µM]
C[C@@H](NC(=O)[C@H]1[C@H](CO)[C@H]2Cn3c(ccc(-c4ccccc4F)c3=O)[C@@H]1N2C)c1ccccc1	2.4	-2.6	.	.
Nc1c2c(nc3ccccc13)CCCC2=O	.	.	1.6	.
O=C(Cc1ccccc1)N1C[C@H]2[C@@H](c3ccccc31)[C@@H](CO)N2C(=O)C1CCCCC1	-13.4	-0.7	.	200.0*[16.7 µM]
COc1cccc(CNS(=O)(=O)c2ccc3c(c2)CCN3C(=O)C2CC2)c1	.	.	-2.1	.
COC(=O)c1cc(S(=O)(=O)NCC(C)c2ccccc2)c[nH]1 (configuration not stated)	-3.8	-1.9	-0.3	6.5
CN1CCN(S(=O)(=O)c2ccc(Cc3ccc(S(=O)(=O)N4CCN(C)CC4)cc3)cc2)CC1	81.8*	.	5.4	2.3
N#CC1=C(N)OC2=C(C(=O)CCC2)C12C(=O)N1CCCc3cccc2c31 (configuration not stated)	33.6	-5.1	.	-1.4
COc1ccc(N=Cc2c(O)c3ccccc3n2C(C)=O)cc1	4.8	2.2	4.1	6.2
Cc1onc(-c2ccccc2Cl)c1C(=O)N1CCC(C(N)=O)CC1	0.3	-0.5	-0.3	-2.3
Cn1c2c(c(=O)n(C)c1=O)CN(Cc1ccc(F)cc1)CN2	13.3	-0.8	0.0	-6.0
C[C@@H]1CN([C@@H](C)CO)S(=O)(=O)c2ccc(-c3ccc(F)cc3)cc2O[C@@H]1CN(C)C(=O)Nc1ccc(F)cc1	-43.7	.	.	13.5[16.7 µM]
CCN(C[C@H]1[C@H](c2ccc(C3=CCCC3)cc2)[C@H](CO)N1C(C)=O)C(C)=O	-4.3	-1.2	.	-7.1[16.7 µM]
SMILES	C2C12 statin	PglD inh	NSD2 inh	miR-122 sensor
COc1ccc(C(N)=O)cc1N	129.8*	0.6	1.4	-0.4
N/C(=N\OC(=O)c1ccc(Br)cc1)c1ccccc1	-9.5	.	-1.1	0.7
CCOC(=O)CN(C(=O)CSc1nnc2c(n1)[nH]c1ccc(F)cc12)c1ccccc1	121.0*	2.4	0.9	.
O=c1c[n+]([O-])c2ccccc2n1OCc1c(F)cccc1F	-1.0	3.0	8.4	111.2*
O=C(NCc1ccco1)C(c1ccccc1)N(C(=O)Cc1cccs1)c1ccccc1F (configuration not stated)	97.5*	1.8	0.1	.
CC(=O)Nc1cc(S(=O)(=O)Nc2cccc(C)c2)c(C)cc1C	10.9	-4.7	2.1	144.4*
COCCCn1c(=O)/c(=C\c2ccccc2OC(F)F)s/c1=C(/C#N)C(N)=O	-5.8	5.1	-11.7	167.1*
COc1ccc(NC(=O)N(C)C[C@@H]2Oc3c(NS(=O)(=O)c4cccs4)cccc3C(=O)N([C@@H](C)CO)C[C@@H]2C)cc1	8.4	-2.3	.	-16.1[16.7 µM]
O=C(CCN1CCc2ccccc21)c1ccc2c(c1)OCCO2	115.1*	-2.7	.	-5.6
CCCNC(=O)Nc1ccc2c(c1)C(=O)N(C)C[C@@H](OC)[C@H](C)CN(CC1CCCC1)[C@H](C)CO2	-4.3	.	.	0.7[16.7 µM]
Cc1cc(=O)oc(C)c1C(=O)NCCNC(=O)c1c(C)cc(=O)oc1C	121.1*	-5.1	-1.3	-3.7
CCCNC(=O)N(C)C[C@@H]1Oc2cc(-c3ccncc3)ccc2S(=O)(=O)N([C@@H](C)CO)C[C@H]1C	-6.8	0.5	.	2.8[16.7 µM]
CC1CCN(C(=O)CSc2nnc(CNC(=O)COc3ccc(Cl)cc3)o2)CC1	96.4*	-1.2	.	6.7
C[C@@H]1CN([C@@H](C)CO)C(=O)c2cc(C#CC(C)(C)O)cnc2O[C@@H]1CN(C)Cc1cccc(F)c1	-1.7	.	.	5.3[16.7 µM]
NC(=O)C1CCN(Cc2nc3cc(Cl)ccc3c(=O)[nH]2)CC1	101.5*	6.2	.	-0.1
C[C@H](NC(=O)[C@@H]1[C@@H](CO)[C@@H]2Cn3c(ccc(-c4cccnc4)c3=O)[C@H]1N2C)c1ccccc1	12.2	2.0	.	5.1[16.7 µM]
FC(F)(F)c1ccc(CN2C[C@@H]3C(c4ccc(C(F)(F)F)cc4)C4(c5cccnc5)CC3(C4)[C@H]2c2ccccc2)cc1 (some centres not stated)	119.1*	-1.5	.	-4.0
COCCCn1c(=O)/c(=C\c2ccc(OC(F)F)c(OC)c2)s/c1=C(/C#N)C(N)=O	.	.	-0.3	.
CN(Cc1ccccc1)S(=O)(=O)c1ccc(NC(=S)NC(=O)C2CCCC2)cc1	-90.4	-4.7	-4.2	123.7*
Cc1cccc(C)c1C(O)c1ncc(-c2cccc3ccccc23)[nH]1 (configuration not stated)	1.3	-3.6	4.7	-2.5
Cc1cccc(C(=O)N2CCC(n3nnc4cc(F)ccc43)CC2)c1	133.5*	0.7	-2.3	5.4
Cc1ccc(NS(=O)(=O)c2cc(C(=O)NCCSC3CCCCC3)ccc2C)cc1	19.1	3.0	-5.5	121.7*
Cc1cccc(NS(=O)(=O)c2ccc3c(c2)OCCO3)c1	0.4	-4.9	0.8	118.9*
COc1ccc(S(=O)(=O)N(C(C)=O)c2ccc3oc(=O)sc3c2)cc1	86.8*	-0.5	0.0	-8.2
O=C(N[C@@H]1CC[C@H](CCNS(=O)(=O)c2ccc(F)cc2)O[C@H]1CO)C1CC1	5.0	-3.1	.	.
C[C@H]1CN([C@@H](C)CO)S(=O)(=O)c2ccc(C#CC3CC3)cc2O[C@H]1CN(C)Cc1cncnc1	-2.5	.	.	-3.8[16.7 µM]
Oc1ccc(-c2nc3ccccn3c2NCc2ccco2)cc1	80.9*	-7.3	-0.1	-1.0
CCOc1ccc(NS(=O)(=O)c2cc(NC(=O)C3CC3)ccc2C)cc1Br	-3.8	-0.9	-1.4	140.2*
Cc1cc(N2CCC(C(=O)NC3CC3)CC2)nc(-c2ccccc2)n1	.	-0.3	-3.5	0.0
CCN(CC)CCNc1cc(C)c(C#N)c2nc3ccccc3n12	-0.9	-3.7	14.6	-0.4
